TCR activator – activators of T cell receptors; Potency, µM (highest dose often 9.22 µM), hits mostly activators; primary human leukocytes, anti-CD3, IL-2 HTRF, 48 h; 330,000 tested, under 10 active
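Primary human leukocytes incubated 48 hr with anti-CD3 beads plus compound, without co-stimulation. Secreted IL-2 measured by HTRF (europium cryptate/d2 anti-IL-2 pair, 320 nm excitation, 665 nm emission).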
uPA surface inh – inhibitors of cell surface uPA generation; 0.31% of 330,000 active; cell surface uPA generation assay, qHTS; Potency, µM (titrated, usually from 38.3 µM), hits mostly inhibitors; active = well fitted inhibition curve with a large enough effect; inconclusive = small, poorly fitted or top-dose-only effect; inactive = no such curve, though single readings can be large or run the other way; tested in mouse RAW 264.7 cells; also: nearly all actives have a fitted effect of over 55% in size
PKM2 act – PKM2 (human) enzyme activation; P14618; purified PKM2, Kinase-Glo ATP luminescence, activation; response scale: 0% is enzyme alone, no compound; Potency, µM (series often up to 57.5 µM), most hits filed as activators; 0.34% of 260,000 active; also: nearly all actives have a fitted effect of over 55% in size
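Kinase-Glo luminescence reports ATP generated from ADP (0.1 mM) and PEP (0.5 mM) by purified hPK-M2 after 1 h at room temperature, pH 7.2 imidazole buffer; intermediate enzyme activity allows detecting inhibitors and activators.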
TSHR antagonist – blocks TSH signaling through the human TSH receptor. activity change, negative = inhibition, % at 11.5 µM. P16473. 0.2% of 330,000 active. TSHR-expressing cells, TSH-stimulated cAMP HTRF, 2 h; stronger effect = lower value. AID 504810;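 active = activity change below a set negative limit, meaning inhibition stronger than a set level, cut at about -70% in these data; inconclusive = activity change between two set negative limits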
Target sequence (P16473 whole entry, looked up): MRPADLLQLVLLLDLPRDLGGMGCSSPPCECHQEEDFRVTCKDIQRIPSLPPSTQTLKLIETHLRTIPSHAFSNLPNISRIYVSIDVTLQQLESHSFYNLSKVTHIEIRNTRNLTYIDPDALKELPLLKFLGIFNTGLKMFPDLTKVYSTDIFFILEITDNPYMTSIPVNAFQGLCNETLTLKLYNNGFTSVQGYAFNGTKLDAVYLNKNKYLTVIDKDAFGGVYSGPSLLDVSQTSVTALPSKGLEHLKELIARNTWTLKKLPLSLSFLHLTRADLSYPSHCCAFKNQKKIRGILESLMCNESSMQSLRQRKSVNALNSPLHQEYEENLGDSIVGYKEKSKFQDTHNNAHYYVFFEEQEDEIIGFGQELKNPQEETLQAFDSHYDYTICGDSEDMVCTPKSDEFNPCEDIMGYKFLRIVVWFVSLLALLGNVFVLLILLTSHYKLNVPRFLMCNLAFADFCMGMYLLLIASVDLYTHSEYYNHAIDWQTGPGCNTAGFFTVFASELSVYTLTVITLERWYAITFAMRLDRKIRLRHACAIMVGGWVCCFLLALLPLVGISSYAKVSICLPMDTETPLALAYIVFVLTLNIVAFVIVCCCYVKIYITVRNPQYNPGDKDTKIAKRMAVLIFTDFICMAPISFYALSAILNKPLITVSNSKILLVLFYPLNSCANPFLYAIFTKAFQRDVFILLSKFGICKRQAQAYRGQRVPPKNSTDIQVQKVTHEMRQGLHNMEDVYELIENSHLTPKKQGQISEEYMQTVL
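TSHR-expressing cells were treated with compounds, then stimulated with TSH at EC80 (4nM final) for 2 hours at 37 deg C. Cellular cAMP was measured by HTRF competition between lysate cAMP and cAMP-d2 for a cryptate-labelled anti-cAMP antibody.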
Of the large screens only hits and unclear results are named; the others gave an inactive call; ! = not active in a repeat. Compounds with a hit are over-represented: about 0.75% of the library has one in this group of screens. Unless noted, calls follow the shape of the dose curve; as a rule, active = well fitted curve in the direction sought with a large enough effect; inconclusive = small, poorly fitted or top-dose-only effect, or another doubt; inactive = no such curve, though single readings can be large; an effect the other way counts as inactive or inconclusive.

CCn1c(Cl)c(C=O)s/c1=N\S(=O)(=O)c1ccccc1	PKM2 act 16µM, TSHR antagonist -98
Cc1c(Cl)cccc1NC(=O)CCN1C(=O)NC(C)(C)C1=O	none (no result: PKM2 act)
COc1ccc([C@]23Cc4cc(C#N)ccc4C(O2)c2c(c4ccc(OC)cc4oc2=O)O3)cc1	none (no result: TCR activator, uPA surface inh, TSHR antagonist)
CC(C)(CNC(=O)C1c2ccccc2-c2ccccc21)N1CCOCC1	TSHR antagonist -82.2 (no result: PKM2 act)
OCCNCCCCSc1ccc(Cl)cc1	uPA surface inh 8.91µM
COc1ccc(N2CCN(C(=O)[C@H](C)NC(=O)c3ccccc3Cl)CC2)cc1	TSHR antagonist -98.6
CCN(CC)S(=O)(=O)c1ccc(N/N=C(\C)c2ccc(OC)cc2O)nc1	uPA surface inh 5.62µM
Cc1cc(=O)oc2cc(NS(=O)(=O)c3ccccc3)ccc12	PKM2 act 16µM
Cn1ccc2cc(-c3ccc4ncnc(NCc5cccnc5)c4c3)ccc21	none (no result: TCR activator, uPA surface inh, PKM2 act)
CCN(CC(=O)Nc1ccccc1C(F)(F)F)C(=O)CN1C(=O)NC(C)(c2ccc3ccccc3c2)C1=O (stereo not drawn)	none (no result: PKM2 act, TSHR antagonist)
COc1cc(C(=O)NCCNC(=O)c2cnccn2)cc(OC)c1OC	TSHR antagonist -82 (no result: PKM2 act)
Cc1ccc(S(=O)(=O)N(C(=O)c2ccncc2)c2ccc(OC(=O)c3ccncc3)c3ccccc23)c(C)c1	none
COCCNC(=O)c1cccc(S(=O)(=O)N2CC3(C)CC2CC(C)(C)C3)c1 (stereo not drawn)	uPA surface inh 4µM (no result: PKM2 act)
Cc1ccc(NS(=O)(=O)c2ccc3c(c2)oc(=O)n3C)cc1C	none (no result: PKM2 act)
Cc1ccc(-c2nn(-c3ccccc3)cc2CN(Cc2ccccc2)C(=O)c2ccco2)o1	PKM2 act 25µM
CCN1CCN(Cc2ccc(NC(=O)c3ccc(C)c(NC(=O)c4cncc(-c5cccs5)c4)c3)cc2C(F)(F)F)CC1	uPA surface inh 1µM (no result: PKM2 act, TSHR antagonist)
COc1ccc(S(=O)(=O)N2CCN(Cc3ccc4c(c3)OCO4)CC2)cc1	none (no result: PKM2 act)
COc1ccc(-c2ccc3c(c2)S(=O)(=O)c2cccc(C(=O)NC4CCCC4)c2C3=O)cc1OC	none (no result: PKM2 act)
Cc1cccc(-n2ncc3c(N4CCCC4)ncnc32)c1	none
COc1cc(C(=S)N2CCN(c3ccccc3Cl)CC2)cc(O)c1O	uPA surface inh inconclusive, PKM2 act 3.55µM
O=C(O)CCCCCN1C(=O)/C(=C\c2ccc(-c3ccc(Cl)cc3)o2)SC1=S	PKM2 act 31.6µM
CC[C@]12CCCN3CCc4c(n(c5ccccc45)C(=O)C1)[C@@H]32	uPA surface inh 3.2µM (no result: PKM2 act)
CCN1C(=O)CS/C1=N\S(=O)(=O)c1ccc(Cl)cc1	none
CN(C)c1ccc(C(C#N)c2ccccc2)nn1 (stereo not drawn)	none
N#CC(C#N)=NNc1ccc([N+](=O)[O-])cc1	TSHR antagonist -76
Cn1c(N)c(C(=O)COC(=O)CSc2cccc3cccc(Cl)c23)c(=O)n(C)c1=O	none
Cc1cc(CNCCN(C)C)c(C)n1-c1cc(S(=O)(=O)N2CCOCC2)ccc1N1CCCC1	none (no result: PKM2 act, TSHR antagonist)
Cc1c(NS(=O)(=O)c2cccc(C(=O)N3CCC(C)CC3)c2)c(=O)n(-c2ccccc2)n1C	none (no result: PKM2 act)
COc1ccc(F)cc1C(=O)C1CCCN(Cc2ccc(Oc3ncccn3)cc2)C1 (stereo not drawn)	none
c1ccc(Cn2ncc3c(NCc4ccco4)ncnc32)cc1	PKM2 act 14.1µM
CCCCCC1=C2CNC(CCC)(C(=O)OC)C=C2C(C)C1=O (stereo not drawn)	none (no result: TCR activator, uPA surface inh, TSHR antagonist)
COCCNC(=O)Cc1c(C)c2c(cc(C)c3c(C)coc32)oc1=O	none (no result: PKM2 act)
CC(C)(C)c1cc(NC(=O)c2ccc(OC3CCCC3)cc2)no1	none
O=C1CC(c2ccccc2)CC(O)=C1C=NCCc1ccccc1 (stereo not drawn)	none
Cc1c(N=C2N=C(NC(=O)Nc3ccc(Cl)cc3)c3ccccc32)c(=O)n(-c2ccccc2)n1C	none
O=C(CCc1nnc2n(Cc3ccc(Cl)cc3)c(=O)c3ccccc3n12)N1CCN(c2ccccn2)CC1	TSHR antagonist -134 (no result: PKM2 act)
Clc1ccc(-n2ncc3c(N4CCCCCC4)ncnc32)cc1	uPA surface inh inconclusive
Cc1ccc(N2Cc3ccccc3C2=O)cc1	uPA surface inh 8.91µM
CNC(=O)Nc1ccccc1C(=O)Nc1ccccc1	none
Cc1cc(OCc2cc(C(=O)N(C)C(C)c3ccccn3)no2)cc(C)c1Cl (stereo not drawn)	TSHR antagonist -97.8
c1ccc(-c2nn3c(Cn4nnc5ccccc54)nnc3s2)cc1	none (no result: TCR activator)
O=c1cc(-c2ccc(O)c(O)c2)oc2c1ccc1ccccc12	uPA surface inh 2.5µM (no result: PKM2 act)
Brc1ccc2nc(CSc3ncn[nH]3)cn2c1	PKM2 act 20µM
CCOc1cc(CNc2ccc(N(C)C)cc2)cc(Br)c1OCC(=O)NC(C)(C)C	TSHR antagonist -76
NC(=O)c1cc(S(=O)(=O)NCc2cccs2)cs1	none (no result: PKM2 act)
COc1ccc(CC(=O)Nc2ccc(S(=O)(=O)Nc3nccs3)cc2)cc1	PKM2 act 14.1µM
CSC(=Nc1ccccc1)N=C(SCc1ccccc1)N(C)C	none (no result: PKM2 act, TSHR antagonist)
CCCCCCCCCCCCCCCC[n+]1ccccc1	uPA surface inh 0.71µM! (no result: PKM2 act, TSHR antagonist)
O=C(CSc1nnc(-c2ccccc2)o1)Nc1ccccc1F	uPA surface inh inconclusive
CNc1c([N+](=O)[O-])cnn1-c1ccc(Cl)cc1Cl	PKM2 act 11.2µM
CCOc1cnn(-c2cc(Oc3ccc(C)cc3)ncn2)c(=O)c1Cl	none
O=S(=O)(c1ccc(F)cc1)N1CCN(CC2CC3C=CC2C3)CC1 (stereo not drawn)	PKM2 act inconclusive
Cc1ccc(C(=O)Nc2cccc(NC(=O)c3cccs3)c2)c(C)c1	uPA surface inh 12.6µM
O=C1N/C(=C/c2ccc(N3CCOCC3)o2)C(=O)N1c1cccc(Cl)c1	uPA surface inh 3.98µM
CC(=O)Nc1sc(N/N=C/c2ccc(O)cc2)nc1-c1ccc(C)cc1	PKM2 act 17.8µM
COCCCNC(=O)c1cccc(S(=O)(=O)N2CC3(C)CC2CC(C)(C)C3)c1 (stereo not drawn)	uPA surface inh 6.3µM (no result: PKM2 act)
COc1ccccc1-c1sc2cc3c(cc2c1C#CCO)OCO3	none (no result: PKM2 act)
Cn1nnnc1SCC1=C(C(=O)O)N2C(=O)C(NC(=O)C3CC3c3ccccc3)C2SC1 (stereo not drawn)	TSHR antagonist -104.9
COc1ccc(S(=O)(=O)N2CCOCC2)cc1NC(=O)c1cccc2c(=O)c(C)c(-c3ccccc3)oc12	none
C=CC(=O)Oc1ccc(N2Cc3ccccc3C2=O)cc1	uPA surface inh 5.01µM (no result: PKM2 act, TSHR antagonist)
FC(F)(F)c1nc(-c2cccs2)ncc1-c1nnnn1-c1ccc(Cl)cc1	TSHR antagonist -71.8 (no result: TCR activator)
CCCCn1c(C)cc2c(c1=O)C1O[C@](c3ccc(OC)cc3)(Cc3cc(OC)c(OC)cc31)O2	none (no result: TCR activator, uPA surface inh, TSHR antagonist)
COc1ccc(C2c3c(ncn(CCN4CCOCC4)c3=N)Oc3ccc4ccccc4c32)cc1OC (stereo not drawn)	PKM2 act 20µM (no result: uPA surface inh)
O=C(CNC(=O)c1ccc(Br)o1)NCC(=O)OCc1ccccc1	none (no result: PKM2 act)

High-throughput results from PubChem BioAssay.
